Experimental data taken from the supplement of paper PMC8728848.
Shown is part of a subset that was picked to be rich in the strongest signals.

How the values were obtained:
Test in all cases: glycan array binding signal (z-score within array); higher = stronger binding
Settings in all cases: glycan notation: IUPAC condensed, linker removed
Gal(a1-2)Gal = system: Gal(a1-2)Gal
Summary of the method: (§1)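 Glycan array data came from 3228 arrays in the Consortium for Functional Glycomics database, and only arrays with an available protein sequence were kept. Glycan names were put into IUPAC-condensed notation, and columns mapping to the same glycan were averaged. The binding signal is a within-array Z-score, averaged across arrays of one protein sequence run at different concentrations or buffers and across linkers. A negative Z-score can be read as non-binding.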

[1] = system: Gal(a1-3)Gal(b1-3)GlcNAc(b1-2)Man(a1-3)[Gal(a1-3)Gal(b1-3)GlcNAc(b1-2)Man(a1-6)]Man(b1-4)GlcNAc(b1-4)GlcNAc
Summary of the method: as §1

[2] = system: Gal(a1-3)Gal(b1-3)GlcNAc(b1-6)GalNAc
Summary of the method: as §1

Gal(a1-3)Gal(b1-3)GlcNAc = system: Gal(a1-3)Gal(b1-3)GlcNAc
Summary of the method: as §1

[3] = system: Gal(a1-3)Gal(b1-4)GlcNAc(b1-2)Man(a1-3)[Gal(a1-3)Gal(b1-4)GlcNAc(b1-2)Man(a1-6)]Man(b1-4)GlcNAc(b1-4)GlcNAc
Summary of the method: as §1

[4] = system: Gal(a1-3)Gal(b1-4)GlcNAc(b1-2)Man
Summary of the method: as §1

[5] = system: Gal(a1-3)Gal(b1-3)[Fuc(a1-4)]GlcNAc(b1-2)Man(a1-3)[Gal(a1-3)Gal(b1-3)[Fuc(a1-4)]GlcNAc(b1-2)Man(a1-6)]Man(b1-4)GlcNAc(b1-4)GlcNAc
Summary of the method: as §1

Q: For Epa22, which “glycan array binding signal (z-score)” value (Gal(a1-2)Gal) is on record?
A: The value was -0.244.

Q: Which “glycan array binding signal (z-score)” value [1] does the source give for Wza (Escherichia coli), P0A930 here?
A: The value was 0.652.

Q: For LcI (Legionella pneumophila), which “glycan array binding signal (z-score)” value [2] is on record?
A: The value was 4.

Q: What about the “glycan array binding signal (z-score)” value (Gal(a1-3)Gal(b1-3)GlcNAc) of the same substance?
A: The value was 4.41.

Q: And the “glycan array binding signal (z-score)” value [3]?
A: Its value is 0.12.

Q: What about the “glycan array binding signal (z-score)” value [4] of the same substance?
A: The value was -0.012.

Q: Which “glycan array binding signal (z-score)” value (Gal(a1-3)Gal(b1-3)GlcNAc) does the source give for “SiiE (Salmonella typhimurium), A0A0H3NVH0” here?
A: The value was 0.637.

Q: With “SpGH101 (Streptococcus pneumoniae), Q8DR60” as the substance, how does the “glycan array binding signal (z-score)” value [5] read?
A: Its value is 0.17.

Q: Actinohivin (Actinomycete K97) was tested. Which “glycan array binding signal (z-score)” value [5] did it give?
A: The value was 0.526.
